# Measured values taken from PubChem BioAssay (Tox21).
# Activity calls are given as the source filed them. A call without a number means that no potency is given here. Unless noted, calls follow the shape of the dose curve; as a rule, active = well fitted curve in the direction sought with a large enough effect in the repeat runs; inconclusive = weak or mixed curves; inactive = no such curve, though single readings can be large; an effect the other way counts as inactive or inconclusive.
# Assays:
# [1] = qHTS assay for small molecule agonists of the p53 signaling pathway (AID 651631; calls by dose curve; also: nearly all actives have a fitted effect of over 15% in size; also: potency is read from the fitted curve at half-maximal effect)
# Method in brief: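 Agonist mode screen using a stably integrated beta-lactamase gene under p53 response elements in HCT-116 cells. Compound exposure lasts 16 h at 37 °C; fluorescence intensity is measured following 2 h FRET substrate loading.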
# [2] = qHTS assay for small molecules that induce genotoxicity in human embryonic kidney cells expressing luciferase-tagged ATAD5 (AID 651632); also: nearly all actives have a fitted effect of over 15% in size; also: potency is read from the fitted curve at half-maximal effect
# Method in brief: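 Cells were seeded at 2,000 per well, dosed with compound, and incubated 16 hr at 37C in 5% CO2. Luciferase activity was then quantified after a 30 min room-temperature incubation with Amplite.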
# [3] = qHTS assay for small molecule agonists of the p53 signaling pathway - cell viability (AID 651633; calls by dose curve; also: nearly all actives have a fitted effect of over 30% in size; also: potency is read from the fitted curve at half-maximal effect)
# Method in brief: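 p53RE-bla cells were treated with compound for 16 hours at 37 C. Cytotoxicity was then measured as CellTiter-Glo luminescence after 30 min at room temperature.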
# [4] = qHTS assay for small molecules that induce genotoxicity in human embryonic kidney cells expressing luciferase-tagged ATAD5 - cell viability (AID 651634; calls by dose curve; also: nearly all actives have a fitted effect of over 25% in size)
# Method in brief: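 Cells (HEK293T, luciferase-tagged ATAD5) are seeded at 2,000 per well, dosed with compound or DMSO vehicle, and incubated 15.5 hr at 37C and 5% CO2. CellTiter-Fluor is added for 30 min before fluorescence is measured.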
# [5] = qHTS assay for small molecule disruptors of the mitochondrial membrane potential - cell viability (AID 720634; calls by dose curve;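 also: human HepG2 liver cancer cells; nearly all actives have a fitted effect of over 20% in size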)
# Method in brief: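 Cytotoxicity was measured by ATP quantitation in HepG2 wells that had first been treated with compound for 1 hr and stained with m-MPI dye; CellTiter-Glo incubation was 30 min at room temperature.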
# [6] = qHTS assay to test for compound auto fluorescence at 590 nm (red) in HepG2 cells (AID 720674)
# Method in brief: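 HepG2 cells, 2,000 per well in MEM with 10% FBS, attached overnight at 37 C, then got 23 nL compound or DMSO. After 1 hr at 37 C, 5% CO2, red fluorescence was read at 540/590 nm against Rose Bengal sodium as reference.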
# [7] = qHTS assay to test for compound auto fluorescence at 460 nm (blue) in HEK293 cells (AID 720678)
# Method in brief: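 HEK293 cells (2,000 per well, medium with 10% dialyzed FBS) attached for 4-5 hr at 37C, then received compound and stood overnight at 37C, 5% CO2. Blue fluorescence was read at Ex/Em 405/460 nm and expressed relative to triamterene.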
# [8] = qHTS assay to test for compound auto fluorescence at 590 nm (red) in HEK293 cells (AID 720679)
# Method in brief: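 HEK293 cells (2,000/well, medium with 10% dialyzed FBS) attached for 4-5 hr at 37C, received 23 nL compound and were incubated overnight at 37C, 5% CO2. Red fluorescence was then read at 540/590nm Ex/Em, referenced to Rose Bengal sodium.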
# [9] = qHTS assay to test for compound auto fluorescence at 535 nm (green) in HEK293 cells (AID 720680)
# [10] = qHTS assay to test for compound auto fluorescence at 460 nm (blue) in HEK293 cell free culture (AID 720681)
# Method in brief: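 Compounds were added to cell-free DMEM with 10% FBS and fluorescence read directly. The blue channel used 405 nm excitation and 460 nm emission, with triamterene as the reference fluorophore.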
# [11] = qHTS assay to test for compound auto fluorescence at 535 nm (green) in HEK293 cell free culture (AID 720682)
# Method in brief: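 No cells present: wells hold DMEM supplemented with 10% FBS, into which compound or vehicle is pinned. Green emission is then recorded (485 nm excitation, 535 nm emission) and scaled to fluorescein.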
# [12] = qHTS assay to test for compound auto fluorescence at 590 nm (red) in HEK293 cell free culture (AID 720683)
# Method in brief: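 Cell-free wells of DMEM with 10% FBS received compound, and intrinsic fluorescence was read at excitation/emission 540/590 nm. Values expressed as equivalence to Rose Bengal sodium.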
# [13] = qHTS assay to test for compound auto fluorescence at 590 nm (red) in HepG2 cell free culture (AID 720684)
# Method in brief: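 Auto fluorescence equivalency versus Rose Bengal sodium, red channel Ex/Em 540/590 nm; compounds in cell-free MEM/10% FBS; DMSO vehicle control.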
# [14] = qHTS assay to test for compound auto fluorescence at 460 nm (blue) in HepG2 cell free culture (AID 720685)
# Method in brief: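 Cell-free plates of MEM plus 10% FBS received 23 nL compound or DMSO vehicle; blue-channel (405/460 nm) intensity scored against triamterene as reference fluorophore.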
# [15] = qHTS assay to test for compound auto fluorescence at 535 nm (green) in HepG2 cell free culture (AID 720686)
# [16] = qHTS assay to test for compound auto fluorescence at 460 nm (blue) in HepG2 cells (AID 720687)
# Method in brief: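 HepG2 cells in MEM with 10% FBS, attached overnight at 37 C, were exposed to compound or DMSO for 1 hr at 37 C, 5% CO2. Blue fluorescence was read at 405/460 nm, with triamterene as reference fluorophore.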
# [17] = molecular target: Glucocorticoid receptor (Homo sapiens) (UniProt P04150); test: qHTS assay to identify small molecule antagonists of the glucocorticoid receptor (GR) signaling pathway (AID 720692; active = well fitted inhibition curve with a large enough effect in the signal ratio in the repeat runs, not every such curve was filed as active; inconclusive = weak or mixed curves, or effect the other way; inactive = no such curve, though single readings can be large or run the other way; the % refers to the signal ratio)
# Method in brief: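 Antagonism was scored as loss of dexamethasone-driven (5 nM final) reporter signal in HeLa cells bearing a glucocorticoid response element–beta-lactamase construct, after 18 h compound exposure at 37 C and 2 h FRET substrate loading.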
# [18] = qHTS assay to test for compound auto fluorescence at 535 nm (green) in HepG2 cells (AID 720675)
# [19] = qHTS assay for small molecule disruptors of the mitochondrial membrane potential (AID 720635); also: potency is read from the fitted curve at half-maximal effect
# Method in brief: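 HepG2 cells exposed to compound 1 hr at 37C, then Mito-MPS dye 30 min. Ratio read of aggregate (540/590 nm) versus monomer (490/535 nm) fluorescence.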
# [20] = molecular target: Glucocorticoid receptor (Homo sapiens) (UniProt P04150); test: qHTS assay to identify small molecule agonists of the glucocorticoid receptor (GR) signaling pathway (AID 720691; active = well fitted activation curve with a large enough effect in the signal ratio in the repeat runs, not every such curve was filed as active; inconclusive = weak or mixed curves, or effect the other way; inactive = no such curve, though single readings can be large or run the other way; the % refers to the signal ratio); details: GR-bla HeLa, beta-lactamase reporter ratio, 18 h; activation: at 62.4 µM (top of the series)
# Method in brief: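 Steps: seed GR-bla HeLa cells, incubate 4 h at 37 C/5% CO2; pin-transfer DMSO-dissolved compounds; incubate 18 h at 37 C; add LiveBLAzer B/G FRET substrate; after 2 h at room temperature, measure fluorescence.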
# Chain of Glucocorticoid receptor (Homo sapiens) (P04150 whole entry, looked up): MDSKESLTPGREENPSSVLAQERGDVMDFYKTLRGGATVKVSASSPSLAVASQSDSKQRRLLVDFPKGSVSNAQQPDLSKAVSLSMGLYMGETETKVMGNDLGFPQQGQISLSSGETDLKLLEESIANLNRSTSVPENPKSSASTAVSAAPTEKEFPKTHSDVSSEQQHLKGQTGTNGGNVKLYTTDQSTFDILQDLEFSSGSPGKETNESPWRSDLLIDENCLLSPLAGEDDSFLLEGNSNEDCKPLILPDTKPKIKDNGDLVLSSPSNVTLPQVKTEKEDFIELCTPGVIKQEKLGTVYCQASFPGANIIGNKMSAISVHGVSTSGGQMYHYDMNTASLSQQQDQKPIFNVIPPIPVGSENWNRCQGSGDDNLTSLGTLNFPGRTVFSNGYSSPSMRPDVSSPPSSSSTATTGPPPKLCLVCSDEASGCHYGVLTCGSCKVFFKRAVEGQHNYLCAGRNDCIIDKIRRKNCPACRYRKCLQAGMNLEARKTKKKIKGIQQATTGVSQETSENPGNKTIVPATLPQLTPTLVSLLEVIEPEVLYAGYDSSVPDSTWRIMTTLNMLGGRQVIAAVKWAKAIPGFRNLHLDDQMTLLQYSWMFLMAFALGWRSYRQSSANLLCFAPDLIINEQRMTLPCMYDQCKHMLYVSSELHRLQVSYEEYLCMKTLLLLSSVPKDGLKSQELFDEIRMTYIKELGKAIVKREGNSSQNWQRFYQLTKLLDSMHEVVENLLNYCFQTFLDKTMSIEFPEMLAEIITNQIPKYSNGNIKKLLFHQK
smiles,measurement,setting,value
NC(=O)OCC(O)COc1ccc(Cl)cc1 (stereo not given),Potency,[1],inactive
same,Potency,[2],inactive
same,Potency,[3],inactive
same,Potency,[4],inactive
same,Potency,[5],inactive
same,Potency,[6],inactive
same,Potency,[7],inactive
same,Potency,[8],inactive
same,Potency,[9],inactive
same,Potency,[10],inactive
same,Potency,[11],inactive
same,Potency,[12],inactive
same,Potency,[13],inactive
same,outcome,[14],inactive
same,Potency,[15],inactive
same,outcome,[16],inactive
same,Potency,[17],inactive
CC(C)(C)C(=O)OCOC(=O)[C@@H]1N2C(=O)[C@@H](N=CN3CCCCCC3)[C@H]2SC1(C)C,Potency,[1],inactive
same,Potency,[2],inactive
same,Potency,[3],inactive
same,Potency,[4],inactive
same,Potency,[5],inactive
same,Potency,[6],inactive
same,Potency,[18],inactive
same,Potency,[7],inactive
same,Potency,[8],inactive
same,Potency,[9],inactive
same,Potency,[10],inactive
same,Potency,[11],inactive
same,Potency,[12],inactive
same,Potency,[13],inactive
same,Potency,[15],inactive
same,outcome,[16],inactive
CCCOc1ccc2nc(NC(=O)OC)sc2c1,Potency,[1],1.5 µM (active)
same,Potency,[2],1.88 µM (active)
same,Potency,[3],inactive
same,Potency,[5],inactive
same,Potency,[19],7.5 µM (active)
same,Potency,[6],inactive
same,Potency,[18],inactive
same,Potency,[8],inactive
same,Potency,[9],inactive
same,Potency,[10],inactive
same,Potency,[11],inactive
same,Potency,[12],inactive
same,Potency,[13],inactive
same,outcome,[14],inactive
same,Potency,[15],inactive
same,outcome,[16],inactive
same,Potency,[20],inactive
CC1(C)S[C@@H]2[C@H](NC(=O)C(C(=O)O)c3ccsc3)C(=O)N2[C@H]1C(=O)O (stereo not given in full),Potency,[1],inactive
same,Potency,[2],inactive
same,Potency,[3],inactive
same,Potency,[4],inactive
same,Potency,[5],inactive
same,Potency,[6],inactive
same,Potency,[18],inactive
same,Potency,[7],inactive
same,Potency,[8],inactive
same,Potency,[9],inactive
same,Potency,[10],inactive
same,Potency,[11],inactive
same,Potency,[12],inactive
same,Potency,[13],inactive
same,Potency,[15],inactive
same,outcome,[16],inactive
same,Potency,[20],inactive
same,Potency,[17],inactive
CO/N=C(\C(=O)N[C@@H]1C(=O)N2C(C(=O)OCOC(=O)C(C)(C)C)=C(/C=C\c3scnc3C)CS[C@H]12)c1csc(N)n1,Potency,[1],inactive
same,Potency,[2],inactive
same,Potency,[3],inactive
same,Potency,[4],inactive
same,Potency,[5],inactive
same,Potency,[6],inactive
same,Potency,[18],inactive
same,Potency,[7],inactive
same,Potency,[8],inactive
same,Potency,[9],inactive
same,Potency,[10],inactive
same,Potency,[11],inactive
same,Potency,[12],inactive
same,Potency,[13],inactive
same,outcome,[14],inactive
same,Potency,[15],inactive
same,outcome,[16],inactive
same,Potency,[20],inactive
same,Potency,[17],inactive
O=[N+]([O-])c1ccc(Oc2ccc(N=C=S)cc2)cc1,Potency,[1],13.3 µM (active)
same,Potency,[2],inactive
same,Potency,[3],inactive
same,Potency,[4],inactive
same,Potency,[19],5.96 µM (active)
same,Potency,[6],inactive
same,Potency,[18],inactive
same,Potency,[7],inactive
same,Potency,[8],inactive
same,Potency,[9],inactive
same,Potency,[10],inactive
same,Potency,[11],inactive
same,Potency,[12],inactive
same,Potency,[13],inactive
same,outcome,[14],inactive
same,Potency,[15],inactive
same,outcome,[16],inactive
CC(C)(C)NC[C@H](O)COc1ccccc1C1CCCC1,Potency,[1],inactive
same,Potency,[2],inactive
same,Potency,[3],inactive
same,Potency,[4],inactive
same,Potency,[5],inactive
same,Potency,[6],inactive
same,Potency,[18],inactive
same,Potency,[7],inactive
same,Potency,[8],inactive
same,Potency,[9],inactive
same,Potency,[10],inactive
same,Potency,[11],inactive
same,Potency,[12],inactive
same,Potency,[13],inactive
same,outcome,[14],inactive
same,Potency,[15],inactive
same,outcome,[16],inactive
same,Potency,[17],inactive
CC(C)Cc1ccc([C@@H](C)C(=O)NS(C)(=O)=O)cc1,Potency,[1],inactive
same,Potency,[2],inactive
same,Potency,[3],inactive
same,Potency,[4],inactive
same,Potency,[5],inactive
same,Potency,[6],inactive
same,Potency,[18],inactive
same,Potency,[8],inactive
same,Potency,[9],inactive
same,Potency,[10],inactive
same,Potency,[11],inactive
same,Potency,[12],inactive
same,Potency,[13],inactive
same,outcome,[14],inactive
same,Potency,[15],inactive
same,outcome,[16],inactive
CN1C(=O)CN2CCc3ccccc3C2c2cc(Cl)ccc21 (stereo not given),Potency,[1],29.8 µM (active)
same,Potency,[3],inactive
same,Potency,[4],inactive
same,Potency,[5],inactive
same,Potency,[19],inactive
same,Potency,[6],inactive
same,Potency,[18],inactive
same,Potency,[7],inactive
same,Potency,[8],inactive
same,Potency,[9],inactive
same,Potency,[10],inactive
same,Potency,[11],inactive
same,Potency,[12],inactive
same,Potency,[13],inactive
same,outcome,[14],inactive
same,Potency,[15],inactive
same,outcome,[16],inactive
same,Potency,[20],inactive
CCCCCCCCCCCCOCCCN,Potency,[1],inactive
same,Potency,[3],inactive
same,Potency,[4],inactive
same,Potency,[5],inactive
same,Potency,[19],inactive
same,Potency,[6],inactive
same,Potency,[18],inactive
same,Potency,[7],inactive
same,Potency,[8],inactive
same,Potency,[9],inactive
same,Potency,[10],inactive
same,Potency,[11],inactive
same,Potency,[12],inactive
same,Potency,[13],inactive
same,outcome,[14],inactive
same,Potency,[15],inactive
same,outcome,[16],inactive
same,Potency,[20],inactive
same,Potency,[17],inactive
CC(=O)c1ccc2c(c1)N(CCCN1CCN(CCO)CC1)c1ccccc1S2,Potency,[1],inactive
same,Potency,[2],inactive
same,Potency,[3],inactive
same,Potency,[5],inactive
same,Potency,[6],inactive
same,Potency,[18],inactive
same,Potency,[7],inactive
same,Potency,[8],inactive
same,Potency,[9],inactive
same,Potency,[10],inactive
same,Potency,[11],inactive
same,Potency,[12],inactive
same,Potency,[13],inactive
same,outcome,[14],inactive
same,Potency,[15],inactive
same,outcome,[16],inactive
same,Potency,[20],inactive
Cc1cc(-n2c(=O)[nH]c(=O)n(C)c2=O)ccc1Oc1ccc(S(=O)(=O)C(F)(F)F)cc1,Potency,[1],inactive
same,Potency,[3],inactive
same,Potency,[4],inactive
same,Potency,[5],inactive
same,Potency,[19],inactive
same,Potency,[6],inactive
same,Potency,[18],inactive
same,Potency,[7],inactive
same,Potency,[8],inactive
same,Potency,[9],inactive
same,Potency,[10],inactive
same,Potency,[11],inactive
same,Potency,[12],inactive
same,Potency,[13],inactive
same,outcome,[14],inactive
same,Potency,[15],inactive
same,outcome,[16],inactive
same,Potency,[20],inactive
Cc1ccccc1CNc1ncnc2c1ncn2[C@@H]1O[C@H](CO)[C@@H](O)[C@H]1O,Potency,[1],inactive
same,Potency,[3],inactive
same,Potency,[4],inactive
same,Potency,[5],inactive
same,Potency,[19],inactive
same,Potency,[6],inactive
same,Potency,[18],inactive
same,Potency,[7],inactive
same,Potency,[8],inactive
same,Potency,[9],inactive
same,Potency,[10],inactive
same,Potency,[11],inactive
same,Potency,[12],inactive
same,Potency,[13],inactive
same,outcome,[14],inactive
same,Potency,[15],inactive
same,outcome,[16],inactive
same,Potency,[20],inactive
CC[C@@]1(O)C(=O)OCc2c1cc1n(c2=O)Cc2cc3c([N+](=O)[O-])cccc3nc2-1,Potency,[1],0.473 µM (active)
same,Potency,[2],inactive
same,Potency,[3],0.473 µM (active)
same,Potency,[5],inactive
same,Potency,[6],inactive
same,Potency,[18],inactive
same,Potency,[7],inactive
same,Potency,[8],inactive
same,Potency,[9],inactive
same,Potency,[10],inactive
same,Potency,[11],inactive
same,Potency,[12],inactive
same,Potency,[13],inactive
same,outcome,[14],inactive
same,Potency,[15],inactive
same,outcome,[16],inactive
same,activation,[20],5.3% [inconclusive] (active)
